Furin inhibitor – human furin inhibitors, primary screen, biochemical, fluorescence intensity | AID 463115, 2010 | 220,000 compounds, 0.061% hits | inhibition, % at 20 µM or 30 µM | purified furin, fluorogenic substrate cleavage; in the data active = inhibition above about 25%
Target sequence (P09958 108-714 limits assumed): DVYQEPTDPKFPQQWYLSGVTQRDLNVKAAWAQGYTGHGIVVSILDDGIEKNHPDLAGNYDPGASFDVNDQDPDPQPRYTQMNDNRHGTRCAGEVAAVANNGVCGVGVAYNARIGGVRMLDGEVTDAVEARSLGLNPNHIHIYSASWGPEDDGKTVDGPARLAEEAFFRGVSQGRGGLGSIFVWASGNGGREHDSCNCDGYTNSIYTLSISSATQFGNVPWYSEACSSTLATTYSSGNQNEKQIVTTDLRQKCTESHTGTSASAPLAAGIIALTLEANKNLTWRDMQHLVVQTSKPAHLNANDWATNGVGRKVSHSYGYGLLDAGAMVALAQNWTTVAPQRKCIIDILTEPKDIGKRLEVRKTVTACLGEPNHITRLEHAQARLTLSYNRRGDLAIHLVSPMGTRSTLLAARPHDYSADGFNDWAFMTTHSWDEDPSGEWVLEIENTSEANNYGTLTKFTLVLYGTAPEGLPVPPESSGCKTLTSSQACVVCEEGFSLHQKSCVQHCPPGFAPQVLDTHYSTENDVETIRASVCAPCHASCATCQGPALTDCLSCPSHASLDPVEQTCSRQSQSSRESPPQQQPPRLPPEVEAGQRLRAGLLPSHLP
EP2 mod – EP2 receptor modulators, cAMP readout, primary screen, cell-based, HTRF cAMP, PGE2 stimulation | 260,000 compounds, 0.83% hits | Prostaglandin E2 receptor EP2 subtype (Homo sapiens), P43116 | induction, % at 25 µM | EP2-expressing cells, cAMP HTRF FRET, PGE2 co-stimulation;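 active = compounds whose cAMP rise, as percent of the full-agonist control response, exceeds 60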;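 note: rat C6 glioma line stably carrying human EP2 under a CMV promoter; the protocol text gives 20 µM as final concentration; 100% = response of wells given 1 µM PGE2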
Wee1 stabilizer – Wee1 degradation inhibitors, primary screen, cell-based, HeLa, Wee1K328M-luciferase, luminescence. 220,000 compounds, 1.2% hits. Wee1-like protein kinase (Homo sapiens), P30291. AID 1321, 2008. HeLa Luc-Wee1K328M stability; 100% = proteasome inhibitor MG132 effect. reporter increase, % at 5 µM;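 active = activation above the mean of all tested compounds plus 3 SD, set per screening run, cut at about 8.8% in these data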;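 note: cells exposed to compound for 20 h before luminescence read; 0% = DMSO alone and 100% = MG132 at 30 µM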
p47phox inh – p47phox/p22phox peptide binding inhibitors, primary screen, biochemical, uHTS, NADPH oxidase regulatory subunit | Neutrophil cytosol factor 1 (Homo sapiens), P14598 | fluorescence polarization, 2 h | inhibition, % at 24.7 µM | 220,000 compounds, 0.53% hits | AID 1274, 2008;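 active = inhibition above about 30%, limit read from the data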;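 note: 0% = p47phox with labelled peptide and 100% = labelled peptide alone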
HSV augment – enhancers of HSV replication in host cells, fold increase, host cell viability | 220,000 compounds, 0.005% hits | AID 1956, 2009 | HSV replication augmentation in cells | maximum fold increase; in the data active = maximum fold increase above about 1.5; tested in PC3 cells
EP2 antag – human EP2 receptor antagonists, primary screen, TR-FRET cAMP, C6 glioma cells | Prostaglandin E2 receptor EP2 subtype (Homo sapiens), P43116 | C6 glioma cells expressing human EP2; cells stimulated with saturating PGE2 | inhibition, % at 25 µM | 260,000 compounds, 0.52% hits | AID 1422, 2008;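 active = percent inhibition above 40 after rounding to a whole number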;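 note: rat C6 glioma host cells with rolipram phosphodiesterase inhibitor present; the protocol text gives 20 µM as final concentration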
The depositor's hits bear a star; i = inactive; ? = inconclusive; . = not tested or not shown; ! = repeats disagree. Compounds with a hit are over-represented: about 2.8% of the library has one in this group of screens.

SMILES	Furin inhibitor	EP2 mod	Wee1 stabilizer	p47phox inh	HSV augment	EP2 antag
CCOc1ccccc1NC(=O)C1OC2OC3(CCCCC3)OC2C2OC3(CCCCC3)OC12 (centres undefined)	.	0	.	.	.	50*
CN1CCN(/N=C/c2ccc(N(c3ccccc3)c3ccccc3)cc2)CC1	-6	43	2	46*	i	-1
O=C1[C@@H]2[C@H](C(=O)N1CN1CCSCC1)[C@H]1[C@@H]3C=C[C@@H]([C@@H]4C(=O)N(CN5CCSCC5)C(=O)[C@@H]34)[C@@H]21	.	15	.	.	.	45*
Oc1ccc(Cn2c(-c3ccc(O)cc3)nc3ccccc32)cc1	.	21	.	.	.	47*
Oc1ccc(-c2csc(-c3ccccc3)n2)c(O)c1	.	-142	.	.	.	48*
COCCN(C(=O)c1cccs1)C(C(=O)NC1CCCCC1)c1ccc(C)cc1 (centres undefined)	.	12	.	.	.	6
CC(=O)c1c(C)n(-c2ccc(Cl)cc2)c2ccc(OCC(N)=O)cc12	.	-192	.	.	.	9
O=C(O)c1ccccc1S	-21	49	12*	-3	.	.
NNC(=O)c1ccc(S(=O)(=O)N2CCOCC2)cc1	.	-13	.	.	.	11
COC(=O)c1ccccc1NC(=O)Nc1cnccn1	-3	0	-2	-2	i	6
COc1ccc(N=C2NN=C(c3ccc4c(c3)OCCO4)CS2)cc1	-2	-2	-2	-19	i	41*
CCOC(=O)c1c(-c2ccc(C)cc2)csc1NC(=O)COC	.	82*	.	.	.	2
O=C(Nc1nnc(-c2ccccc2Cl)o1)c1nc2ccccc2s1	-20	-61	3	-21	i	91*
CSc1cccc(NC(=S)N(CCCN2CCCC2)Cc2cccn2Cc2ccc(Cl)cc2)c1	-8	-13	8	32*	i	2
Cn1c(=O)[nH]c(=O)c2cc(C(=O)c3cc(F)ccc3O)cnc21	-10	16	10*	-12	i	0
COc1cc(/C=C\C(=O)NCc2ccc3c(c2)cc(C)n3C)cc(OC)c1OC	-10	-67	15*	-19	i	18
Cc1ccccc1NC(=O)/C(=C/c1ccco1)c1ccccc1	-10	38	0	-5	i	9
CCOCc1nnc(NC(=O)C(CC)Oc2ccccc2)s1 (centres undefined)	.	8	.	.	.	8
CCc1cc2cc3c(cc2nc1SCC(=O)Nc1ccc(OC)c(OC)c1)OCO3	.	74*	.	.	.	10
COc1cc(OC)c(C2CC(=O)N3CN(c4ccccc4C)CSC3=C2C#N)cc1OC (centres undefined)	-9	40	-2	47*	i	2
CS(=O)(=O)Nc1ccc(Nc2c3ccccc3nc3ccccc23)cc1	.	-18	.	.	.	64*
Cc1cc(NC(=O)c2ccc(Cl)cc2)no1	-12	1	4	48*	i	6
C/C(N[O-])=C(\C)[N+]([O-])=[Rh][Cl].CC(=N\[O-])/C(C)=N/[O-].NC(N)=[SH+]	.	26	.	.	.	49*
COC(=O)CSc1nc(C(C)C)nc2ccccc12	-16	30	4	1	i	12
Cc1cc(NC(=O)CSc2ncnc3sc(C)c(C)c23)ccc1NC(=O)c1ccccc1Cl	.	3	.	.	.	5
SMILES	Furin inhibitor	EP2 mod	Wee1 stabilizer	p47phox inh	HSV augment	EP2 antag
COc1cc(/C=C2/CC/C(=C/c3ccc(O)c(OC)c3)C2=O)ccc1O	0	-108	10*	-38	.	6
O=C(O)CCCC(=O)N1N=C(c2ccccc2)CC1c1ccc2nccnc2c1 (centres undefined)	-3	8	0	-5	i	1
CCSc1nc2sc3c(c2c(=O)n1C)CCCC3	.	61*	.	.	.	7
CCOc1ccc(-n2c(C)cc(CO)c2C)cc1	.	12	.	.	.	15
C=CCNC(=O)CSc1nc(-c2cccs2)cc(C(F)(F)F)n1	.	-74	.	.	.	15
CN1CCN(CCCC(=O)c2ccc(F)cc2)CC1	-8	-1	-2	64*	i	5
C=CCc1cccc(/C=N/NC(=O)CCCNc2ccc(C)cc2)c1O	-13	24	2	94*	i	3
COc1ccc(C(=O)CSc2nnc(-c3ccc(OC)c(OC)c3)o2)cc1	.	-170	.	.	.	59*
Oc1ccc(N2CCN(C(=S)NCCc3ccccc3)CC2)cc1	-9	-14	-2	95*	i	5
COc1ccc(CCNC(=O)CSc2nc(-c3cccs3)cc(C(F)(F)F)n2)cc1	.	-104	.	.	.	12
Cc1cc(C)c2cc3c(nc2c1)OC(C)C(=O)N(Cc1cccnc1)C3 (centres undefined)	.	-69	.	.	.	.
CC1Cc2cc(C(O)CN3CCC4CCCCC4C3)ccc2N1S(C)(=O)=O (centres undefined)	.	-59	.	.	.	6
COC(=O)c1cn(CC(=O)N2CCOCC2)c2ccccc12	.	23	.	.	.	4
COCCCn1c(SCC(=O)Nc2cccc(O)c2)nnc1-c1ccc(C(C)(C)C)cc1	.	1	.	.	.	6
C[C@]12CC[C@H](O)C[C@@H]1CC[C@H]1[C@H]2CC[C@]2(C)[C@@H]1CC[C@H]2c1cc(C(F)(F)F)n[nH]1	.	-19	.	.	.	55*
Cc1ccc2ccccc2c1CSc1nc(N)nc2c1ncn2CC(C)C	.	-24	.	.	.	57*
CC1CCCC(C)N1C(=O)CSc1nnc(-c2ccc3c(c2)OCO3)n1C (centres undefined)	.	-4	.	.	.	6
CC(C)(C)c1ccc(O)c(CN(Cc2cc(C(C)(C)C)ccc2O)c2ccccc2)c1	.	5	.	.	.	55*
CCN(CC)c1ncnc2scc(C3COc4ccccc4O3)c12 (centres undefined)	-32	64*	-1	4	i	12
COCC(C)NC(=O)c1cc2cccc([N+](=O)[O-])c2[nH]1 (centres undefined)	-17	0	1	-2	i	4
CN(C)c1ccc(/C=N/NC(=S)NCc2ccccc2)cc1	-16	-52	3	-13	i	13
CCCCc1ccc(/C=C2\C(=O)c3ccccc3C(O)=C2C(=O)OCC)cc1	-5	33	0	58*	?	11
CCCC(=O)Nc1nnc(SCC(=O)Nc2ccccc2F)s1	.	-12	.	.	.	3
CN(C)CCCNc1cc(O)c2c(c1O)C(=O)c1ccccc1C2=O	.	-16	.	.	.	14
O=C(Nc1nccs1)c1cc2cc(Br)cc(Br)c2oc1=O	.	-57	.	.	.	15
Cc1ccc(N=N/C(=C\O)C(=O)c2ccncc2)cc1	-8	-23	-3	-8	i	9
CC1CC(C)CN(C(=S)Nc2ccccc2)C1 (centres undefined)	.	-4	.	.	.	25
